BAZ2B block – inhibitors of human BAZ2B bromodomain. AlphaScreen BAZ2B-H3K14Ac peptide displacement. AID 504333. Potency, µM (series often up to 114 µM), for the others: at the top dose activity change, negative = inhibition, usual class: inhibitors. hit rate 4.4% among 360,000; also: % is scaled to controls: 0 for no effect and ±100 for the full control effect; nearly all actives have a fitted effect of over 60% in size
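AlphaScreen luminescence quantifies BAZ2B engagement of H3K14Ac peptide; the protein and biotinylated peptide are both at 50 nM final, buffer PBS pH 7.4 with 0.01% Tween-20, all steps at room temperature.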
G9a inh – blocks human histone lysine methyltransferase G9a. Q96KQ7. G9a H3K9 monomethylation, AlphaScreen, 2 h. Potency, µM (doses to about 102 µM), inactives show at the top dose activity, negative = inhibition, actives largely listed as inhibitors. hit rate 8.8% among 350,000; also: % is scaled to controls: 0 for no effect and ±100 for the full control effect; nearly all actives have a fitted effect of over 75% in size
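Methyltransferase reactions run at room temperature for 2 h (20 nM enzyme, 500 nM biotin-H3K9 peptide, 20 uM SAM) after a 15 min compound preincubation; product detected by AlphaScreen beads and anti-H3K9me1 antibody.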
HP1b binding inh – blocks HP1-beta chromodomain binding to methylated histone tails. P83916. AlphaScreen HP1-beta / biotin-H3K9me3 peptide binding. hit rate 0.56% among 390,000. AID 540317. Potency, µM (doses to about 114 µM), inactives show at the top dose activity change, negative = inhibition, usual class: inhibitors; also: nearly all actives have a fitted effect of over 70% in size
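Compound inhibition of the preformed complex between 50 nM HP1-beta and 50 nM biotinylated H3K9me3 peptide was read by AlphaScreen. Buffer was PBS pH 7.4 with 0.01% Tween-20. Incubations ran 30 min at room temperature, with 10 ug/mL donor/acceptor beads.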
L3MBTL1 block – blocks human L3MBTL1. Q9Y468. AlphaScreen L3MBTL1–H3K9me1 peptide binding. Potency, µM (top dose mostly 57.1 µM), without a hit: top-dose activity, negative = inhibition, actives largely listed as inhibitors. hit rate 0.66% among 230,000. AID 485360; also: % is scaled to controls: 0 for no effect and ±100 for the full control effect; nearly all actives have a fitted effect of over 60% in size
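L3MBTL1 (50 nM) pre-complexed 30 min with biotinylated H3(1-15)K9me1 peptide (75 nM), then compounds added for 30 min at room temperature; AlphaScreen streptavidin donor/nickel chelate acceptor beads (10 ug/mL final) read after 30 min dark incubation.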
JMJD2A Tudor inh – inhibitors of human JMJD2A Tudor domain; O75164; AlphaScreen JMJD2A-Tudor / H3K4me3 peptide binding; Potency, µM (top dose mostly 114 µM), inactives show top-dose activity change, negative = inhibition, actives largely listed as inhibitors; hit rate 4.4% among 390,000; AID 504339; also: % is scaled to controls: 0 for no effect and ±100 for the full control effect; nearly all actives have a fitted effect of over 50% in size
Target sequence (O75164 whole entry, looked up, the tested form may be a part): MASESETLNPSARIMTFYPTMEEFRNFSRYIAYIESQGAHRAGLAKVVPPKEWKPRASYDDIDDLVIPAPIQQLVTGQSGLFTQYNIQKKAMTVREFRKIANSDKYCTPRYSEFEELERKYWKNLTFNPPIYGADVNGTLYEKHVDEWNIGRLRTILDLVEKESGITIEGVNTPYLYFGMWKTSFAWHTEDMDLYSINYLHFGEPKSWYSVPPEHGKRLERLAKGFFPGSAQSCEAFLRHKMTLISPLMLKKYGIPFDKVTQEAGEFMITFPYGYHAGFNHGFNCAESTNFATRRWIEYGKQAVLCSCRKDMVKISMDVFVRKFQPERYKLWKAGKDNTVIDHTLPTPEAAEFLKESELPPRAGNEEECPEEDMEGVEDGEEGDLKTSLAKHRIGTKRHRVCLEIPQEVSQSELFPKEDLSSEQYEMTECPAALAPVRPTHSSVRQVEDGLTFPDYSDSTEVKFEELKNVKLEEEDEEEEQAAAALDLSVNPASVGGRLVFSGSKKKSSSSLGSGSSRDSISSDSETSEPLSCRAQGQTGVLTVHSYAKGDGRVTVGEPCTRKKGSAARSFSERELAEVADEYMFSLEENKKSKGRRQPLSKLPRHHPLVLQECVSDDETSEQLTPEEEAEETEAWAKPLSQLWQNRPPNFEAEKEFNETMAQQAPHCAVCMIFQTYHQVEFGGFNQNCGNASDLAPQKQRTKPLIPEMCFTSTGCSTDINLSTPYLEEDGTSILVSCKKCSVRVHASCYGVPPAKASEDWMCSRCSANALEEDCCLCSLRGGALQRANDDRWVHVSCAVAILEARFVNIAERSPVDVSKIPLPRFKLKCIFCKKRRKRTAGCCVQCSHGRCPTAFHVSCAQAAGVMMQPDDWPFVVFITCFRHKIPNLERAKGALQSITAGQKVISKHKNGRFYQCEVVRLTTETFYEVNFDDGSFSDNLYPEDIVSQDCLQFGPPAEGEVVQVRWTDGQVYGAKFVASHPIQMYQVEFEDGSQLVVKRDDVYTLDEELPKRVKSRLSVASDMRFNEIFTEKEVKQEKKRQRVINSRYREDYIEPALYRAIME
An asterisk follows results filed as active; u = inconclusive; x = not tested or not shown; ! = a repeat was not active; [ ] = another dose, or the depositor's remark. A selection: hits, their analogues and other compounds. The true share with any hit is near 11%. Calls follow the shape of the dose curve; as a rule, active = well fitted inhibition curve with a large enough effect; inconclusive = small, poorly fitted or top-dose-only effect; inactive = no such curve, though single readings can be large or run the other way. Potency is read from the fitted curve at half-maximal effect.

SMILES	BAZ2B block	G9a inh	HP1b binding inh	L3MBTL1 block	JMJD2A Tudor inh
O=[N+]([O-])c1ccc(C(=Nc2cccc3ccccc23)N2CCOCC2)cc1	50.1µM*	44.7µM*	u	-16.1%	u
CCc1cccc(NC(=O)C(CC)n2nc(C)c3sc4ccccc4c3c2=O)c1 (stereo unspecified)	3.5%	-32.9%[59 µM]	42.7%	x	-5.6%
CC(/C=C1\SC(=S)N(CCC(=O)Nc2nc(C)cs2)C1=O)=C\c1ccccc1	u	u	-16.2%	x	39.8µM*
COc1ccc2sc(N(CCCN(C)C)C(=O)c3ccc(S(=O)(=O)N4CCCC4)cc3)nc2c1	-14.6%	u	11.3%	-6.8%	-23.4%
Cc1ccc2sc(N(CCCN(C)C)C(=O)c3nc4ccccc4s3)nc2c1C	-25.7%	44.7µM*	u	-20.5%	-33.8%
COc1ccccc1S(=O)(=O)Cc1ccc(C(=O)NCc2ccc(Cl)cc2)o1	-16.5%	3.1%[59 µM]	44.6%	x	7.4%
c1ccc2c(c1)nc(NCCN1CCOCC1)c1nncn12	11.6%	50.1µM*	39.2%	4.2%	-7.6%
O=C(NCCCc1ccccc1)c1ccc(F)cc1	9.6%	-3.0%	67.0%	5.5%	2.1%
CN1\C(=C/C=C/C=C/C=[N+](C)C)C(C)(C)c2ccccc21	11.2µM*	11.2µM*	u	u	50.1µM*
Nc1nc(Cl)nc2c1ncn2[C@@H]1O[C@H](CO)[C@H](O)C1F (stereo partly specified)	x	24.6%[59 µM]	x	x	x
COc1cc(NC(=O)Nn2cnnc2)cc(OC)c1OC	2.6%	44.7µM*	3.2%	x	-10.3%
CCOc1ccccc1CN(CCc1ccc2c(c1)OCO2)Cc1cccc(OC)c1OC	50.1µM*	2.51µM*	u	x	4.47µM*
Cc1cc(NC(=O)CN2CCc3ccccc3C2)nc2c1c(=O)oc1ccccc12	-5.4%	28.2µM*	39.5%	0.9%	-22.0%
O=C(O/N=C\c1ccc(N2CCCCC2)c([N+](=O)[O-])c1)c1cccc(C(F)(F)F)c1	u	5.01µM*	u	-10.8%	u
CCOc1ccc(OCCC(=O)N(CC(=O)Nc2ccccc2C(F)(F)F)Cc2ccco2)cc1	50.1µM*	44.7µM*	6.3%	-27.6%	-18.2%
Nc1cccc2c1nnn2C1OC(CO)C(O)C(O)C1O (stereo unspecified)	-16.0%	3.3%	x	0.9%	x
Cn1c(=O)oc2cc(S(=O)(=O)N3CCCC(C(=O)N4CC=C(c5ccccc5)CC4)C3)ccc21 (stereo unspecified)	6.2%	50.1µM*	x	-0.6%	x
C/C(=N\N1CCN(Cc2ccccc2Cl)CC1)c1ccc(F)cc1	-12.6%	x	24.6%	-1.4%	-11.7%
COc1ccc2[nH]c(C(=O)O)c(NS(=O)(=O)c3ccc(C)cc3C)c2c1	-29.7%	39.8µM*	7.8%	x	-29.5%
O=C(CCNC(=O)c1ccccc1Cl)Nc1nnc(C2CC2)s1	-16.0%	3.8%	-0.4%	5.7%	-11.0%
C#CCOCCOCCOCCNc1nc(N2CCN(C(=O)CCCCCCCCCCNC(=O)Cn3cc(CCCCCN)nn3)CC2)nc(N2CCN(C(=O)CCCCCCCCCCNC(=O)[C@H]([C@@H](C)CC)n3cc(CCCCCN)nn3)CC2)n1	u	-48.8%[2.33 µM]	u	4.8%	79.4µM*
Cc1ccc(-c2nnc(NC(=O)c3ccco3)o2)c(C)c1	u	-34.5%	19.0%	-10.8%	-14.5%
COc1cccc(CCNC(=O)CCc2nnc(-c3cc(C)oc3C)o2)c1	-12.6%	x	28.9%	x	-12.1%
O=C(NC1CC1)c1cc(=S)[nH]c2ccccc12	x	x	-0.3%	45.9%	17.8µM*
O=C(Cc1ccccc1Cl)Nc1ccc(S(=O)(=O)Nc2nccs2)cc1	-21.6%	-0.9%	32.1%	x	-19.2%
SMILES	BAZ2B block	G9a inh	HP1b binding inh	L3MBTL1 block	JMJD2A Tudor inh
CCN1CCN(S(=O)(=O)c2ccc(Cl)c(C(=O)Nc3ccccc3N3CCCCC3)c2)CC1	-32.6%	39.8µM*	51.4%	-14.6%	u
O=C1C=C(c2ccccc2)C(=O)N1Nc1ccccc1	-4.8%	8.91µM*	20.8%	x	-12.4%
Cc1[nH]n(-c2ccccc2)c(=O)c1/C=N/NC(=O)c1ccc(O)cc1O	25.1µM*	u	57.0%	x	22.4µM*
COc1ccc(CCNC(=O)c2cc3c(s2)-c2c(C)cccc2OC3)c(OC)c1	31.0%	50.8%[59 µM]	65.5%	x	29.1%
O=C(COC(=O)c1ccc2ccccc2c1)Nc1ncc(C(F)(F)F)cc1Cl	9.7%	12.7%[12.7 µM]	18.5%	x	-6.2%
CCCCN(C)CCn1c(=S)[nH]c2ncccc2c1=O	3.5%	50.1µM*	-12.2%	x	u
COC(=O)c1ccc(C2C(C(=O)c3cc4ccccc4o3)=C(O)C(=O)N2CCCN(C)C)cc1 (stereo unspecified)	u	u	19.9%	-3.8%	-32.8%
COc1ccc(OC)c(NC(=O)Nc2ccccc2C)c1	-21.0%	9.5%[2.33 µM]	5.9%	x	-20.1%
CCOC(=O)COc1nc(-c2ccco2)cc(-c2ccco2)c1C#N	-22.4%	-30.4%[59 µM]	21.7%	-5.6%	35.6%
CN(C)c1ncc2nc(-c3cccs3)c(=O)n(C)c2n1	x	11.2%[0.501 µM]	x	x	x
Cc1cccc(OCC(=O)Nc2nonc2NC(=O)COc2cccc(C)c2)c1	x	x	15.0%	x	-18.1%
COc1ccc(C(c2c(C)[nH]n(-c3ccccc3)c2=O)c2c(C)[nH]n(-c3ccccc3)c2=O)cc1OC	u	u	-51.5%	u	u
COc1ccc(/C=N/NC(=O)CCN2CCN(c3ccccc3)CC2)c(OC)c1OC	7.6%	5.6%	18.7%	-4.5%	-18.5%
CN(C)S(=O)(=O)c1ccc(NC(=S)NC(=O)c2ccc(Br)o2)cc1	-15.0%	56.2µM*	x	x	x
Cc1ccc(Cn2ncn(-c3ccccc3)c2=O)cc1	1.5%	-1.0%	49.5%	3.6%	2.2%[57.1 µM]
O=C(O)C1Cc2ccccc2CN1S(=O)(=O)c1ccccc1 (stereo unspecified)	u	u	15.8%	x	-0.7%
CN(C(=O)c1cccnc1)c1nnc(-c2ccccn2)s1	56.2µM*	u	18.7%	x	-13.6%
COc1ccc(C2=C(N3CCN(c4cc(Cl)ccc4C)CC3)c3ccccc3C2=O)cc1	2.82µM*	3.55µM*	u	x	6.31µM*
C=CCN(CC=C)c1cnn(-c2nc3ccccc3[nH]2)c(=O)c1Cl	u	u	32.6%	x	-20.5%
CCC(C)NC(=O)C(=O)Nc1c2c(nn1-c1ccccc1)CS(=O)(=O)C2 (stereo unspecified)	u	u	-14.2%	x	44.7µM*
CCOc1cc(N2CCOCC2)c(OCC)cc1NC(=O)CCS(=O)(=O)c1ccc(Cl)cc1	x	22.4µM*	-16.7%	0.0%	-31.9%
Cn1cccc1-c1nc2ccccc2[nH]1	u	44.7µM*	u	-26.4%	-33.0%

Screening results (PubChem)
